# A selection: hits, their analogues and other compounds. The true share with any hit is near 3.7%.
# A549 tox: Nrf2 qHTS screen for inhibitors: counterscreen for cytotoxicity; 390,000 tested, 0.16% active; AID 504648, 2011; A549 ARE-Fluc cells, CellTiter-Fluor viability, 18-24 h; Potency, µM (highest dose often 46 µM), for inactives: at the highest dose activity change, negative = cytotoxicity, most hits filed as inhibitors; note: potency is the fitted concentration of half-maximal effect; % is set by controls: 0 for no effect and ±100 for the full control effect
#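 A549 ARE-Fluc cells in 5% FBS OPTI-MEM, 5000 cells/well, rested 2 h then exposed to compounds in concentration-response for 18-24 h at 37 °C. Viability by CellTiter-Fluor fluorescence (Ex 405/Em 525) after 30 min; luciferase luminescence (BugLite, 15 min, RT) read afterwards.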
# miR-21 reporter: qHTS Assay for Modulators of miRNAs and/orActivators of miR-21 | HeLa miR-21 FLuc reporter, luciferase, 48 h | Potency, µM (series often up to 38.3 µM), inactives show top-dose activity change, positive = activation, usual class: activators | 340,000 tested, under 10 active | AID 2288, 2010;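 note: % of control where 0% means no effect; miR-21 action dims this reporter so a rising signal means less miR-21 action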
#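 HeLa miR-21-FLuc reporter line, endogenous miR-21; 2000 cells/well in DMEM/10% FBS; compound titration up to ~40uM final, 48 h, 37 degree Celsius; luciferase detection reagent, 15 min lysis, CCD luminescence.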
# ClpP mod: qHTS Assay for Activators of ClpP | purified B. subtilis ClpP, FRET peptide cleavage, 20 min | Potency, µM (series often up to 57.5 µM), for the others: at the top dose activity change, negative = active | 340,000 tested, 1.9% active | AID 651965, 2013; active = well fitted falling curve with a large enough effect; inconclusive = small, poorly fitted or top-dose-only effect; inactive = no such curve, though single readings can be large or run the other way; note: potency is the fitted concentration of half-maximal effect; the source files actives as falling curves though it sought activators and does not explain the sign; nearly all actives have a fitted effect of over 65% in size
#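 Buffer: 100 mM Tris/HCl pH8, 100 mM KCl, 0.05% low protease BSA, 2.5% glycerol, 0.01% Tween-20. ClpP 10 microg/mL final; 20 min RT; delta FRET normalized to ADEP and DMSO controls.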
# Nrf2 block: Nrf2 qHTS screen for inhibitors; A549 ARE-Fluc reporter, luciferase luminescence, 18-24 h; Potency, µM (titrated, usually from 46 µM), for inactives: at the highest dose activity change, negative = inhibition, hits mostly inhibitors; 360,000 tested, 2.1% active; note: potency is the fitted concentration of half-maximal effect; % is set by controls: 0 for no effect and ±100 for the full control effect; nearly all actives have a fitted effect of over 60% in size
#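 A549 ARE_Fluc cells, 5000/well, 5% FBS OPTI-MEM; compounds in dose-response, 18-24 h at 37 °C/5% CO2; CellTiter-Fluor viability read (Ex 405/Em 525), then BugLite luciferase luminescence = Nrf2 activity.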
# p53 reactivation: qHTS assay for re-activators of p53 using a Luc reporter. H1299 p53-A138V BP100-luciferase reporter, luminescence, 24 h. Potency, µM (top dose mostly 92.2 µM), without a hit: top-dose activity change, positive = activation, actives largely listed as activators. 320,000 tested, 0.063% active. AID 504706, 2011; note: potency is the fitted concentration of half-maximal effect; % of control where 0% means no effect; nearly all actives have a fitted effect of over 45% in size
#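 p53-null H1299 cells stably carrying temperature-sensitive p53-A138V and a BP100-luciferase reporter were pinned with compounds (4-point, 1:5 series) and held 24 hrs at 37 deg C. Luminescence was read 10 min after detection reagent.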
# Nrf2 ARE act: qHTS of Nrf2 Activators; 410,000 tested, 0.31% active; Potency, µM (highest dose often 46.1 µM), without a hit: top-dose activation, usual class: activators; AREc32 ARE-luciferase reporter (MCF7-derived line), luminescence, 24 h; note: potency is the fitted concentration of half-maximal effect; % of control where 0% means no effect; nearly all actives have a fitted effect of over 65% in size
#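 Luciferase luminescence (Steady-Glo, 30 min at room temperature) served as the read-out of ARE activation in AREc32 cells treated with compounds for 24 hr at 37 deg C.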
# * hit, by the source's call; ? = inconclusive; / = no result given; [ ] = dose if it differs, or a comment. Unless noted, calls come from the whole dose curve; as a rule, active = well fitted curve in the direction sought with a large enough effect; inconclusive = small, poorly fitted or top-dose-only effect, or another doubt; inactive = no such curve, though single readings can be large; an effect the other way counts as inactive or inconclusive.
SMILES,A549 tox,miR-21 reporter,ClpP mod,Nrf2 block,p53 reactivation,Nrf2 ARE act
CC(C)c1nnc(NC(=O)c2nc(S(=O)(=O)Cc3ccc(F)cc3)ncc2Cl)s1,?,?,/,17.1%,-29.2%,?
N#Cc1c(C(F)(F)F)cc(-c2ccccc2Cl)[nH]c1=O,-11.8%,1.0%,3.55µM*,?,-2.0%,0.1%
CC(=O)Oc1ccc(C(=O)Nc2cccc(-c3nnc(-c4ccco4)o3)c2)cc1,?,-0.2%,/,16.4µM*,-3.7%,4.2%
CCc1ccccc1NC(=O)CCCN1C(=O)CCn2nc(-c3cn(C)c4ccccc34)cc21,-17.5%,-5.4%,-0.6%,/,/,0.3%
O=C(COc1ccccc1)Nc1ccc(-c2nnc(-c3ccco3)o2)cc1,-3.3%,-29.5%,20µM*,/,-2.5%,6.2%
CCOC(=O)C1CCCN(c2nc3c(S(=O)(=O)c4ccc(Br)cc4)nnn3c3ccsc23)C1 (stereo not given),3.8%,-2.7%,11.2µM*,10.2%,/,-1.5%
Cn1nc(-c2ccc(OCC(=O)Nc3ccccc3)cc2)c2ccccc2c1=O,-2.8%,24.6%,-8.5%,?,-6.1%,1.0%
CCOC(=O)C1(C)C=C(Nc2ccc(C(N)=O)cc2)C(=O)N1c1ccccc1 (stereo not given),-0.8%,-30.7%,-2.6%,11.0%,/,-0.6%
Cc1cccc(-c2noc(CN(C(C)C)S(=O)(=O)c3ccc(Br)cc3)n2)c1,7.9%,4.3%,-6.2%,?,/,4.2%
CC(=O)c1ccc(-c2ccc(C3C4C=CCCC4(C)C(=O)N3Cc3ccccc3)c(F)c2)cc1 (stereo not given),-14.7%,/,/,?,/,/
Cc1cc(C)cc(N=c2c([N+](=O)[O-])nn(-c3ccc(Cl)cc3)n2O)c1,?,-2.8%,/,-0.5%,1.6%,-0.4%
COc1ccc2[nH]c3c(N4CCC(O)(c5cccc(C(F)(F)F)c5)CC4)ncnc3c2c1,?,?,31.6µM*,23.1µM*,-10.4%,-1.4%
COc1ccc(-n2c(C)c([N+](=O)[O-])c3ccc(O)c(CN(C)C)c32)cc1,-9.4%,28.5%,22.4µM*,?,-1.0%,-0.4%
Cc1ccc(S(=O)(=O)CC(=O)N2CCN(c3ccc([N+](=O)[O-])cc3)CC2)cc1,-15.8%,/,/,?,-4.0%,-0.2%
CCN(C1CCCCC1)S(=O)(=O)c1ccc(S(=O)(=O)NCCc2ccncc2)cc1,-5.6%,4.1%,1.1%,-16.2%,7.2%,-0.6%
COc1ccc([S+](=O)([O-])N2CCN([S+](=O)([O-])c3ccc4c(c3)OCCO4)CC2)c(OC)c1,1.0%,/,/,-8.4%,/,/
O=C1c2ccccc2NC(c2ccccc2)N1Cc1ccco1 (stereo not given),-1.1%,-4.1%,28.2µM*,-27.9%,-0.4%,3.0%
CC(C)(C)OC(=O)N1CCC(c2c(C(=O)NCc3ccccc3)cnn2-c2ccc(F)cc2)CC1,?,-4.4%,-1.7%,?,/,2.0%
Cc1noc2ncnc(NCc3cccc(Cl)c3)c12,1.9%,19.5%,-3.1%,?,/,3.8%
CC1CN(C(=O)N2CCCCC2)CCN1C(=O)N1CCCCC1 (stereo not given),0.9%,-1.2%,/,18.5%,-0.7%,2.3%
CCC(C)Nc1nc(C)nc2c1oc1ccccc12 (stereo not given),0.8%,11.0%,-9.0%,20.6µM*,1.1%,3.7%
COc1cccc(/C=N/n2c(N)c(S(=O)(=O)c3cccs3)c3nc4ccccc4nc32)c1,-1.5%,-1.3%,2.82µM*,?,13.8%,-0.2%
O=C(OCc1cc(=O)n2c3c(sc2n1)CCCC3)c1cccc(NC(=O)c2ccccc2F)c1,-8.4%,-48.1%,-11.6%,/,/,0.7%
CCCc1cc(=O)n2[nH]c(C)cc2n1,-2.7%,-11.3%,31.6µM*,-17.6%,0.5%,-0.2%
Cc1cc(C)c(C#N)c(N2CCSCC2)n1,-3.8%,-9.7%,35.5µM*,-6.3%,26.4%,0.2%
